Assay results: PubChem BioAssay AID1159580 (chemical genetic matrix, 2015)
“And” between values parts separate entries of the source, which are not always exact repeats. Equal values may be shown once. The whole screen tested about 5,500 compounds, of which about 2,000 (36%) were called active. Inconclusive results (about 18%) are left out. Cut-off read from the data, not from the text of the source: active = normalized growth mostly below about 0.91 (no sharp cut-off); inconclusive = no clear call, values can overlap the other calls; inactive = mostly above about 0.92. The list shows a part of the results.

Experiment: chemical genetic growth profiling, strain panel (AID 1159580);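 note: tested at 20 µM; growth read once vehicle control cultures reached saturation at 30 °C; 1 = growth at the plate median or of vehicle wells; lower values mean less growth of the strain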
Conditions: S. cerevisiae deletion strains, growth OD

Measured: normalized growth

CC(=O)OCC(=O)[C@@]1(O)[C@H](OC(C)=O)CC2C3CCC4=CC(=O)C=C[C@]4(C)[C@@]3(F)[C@@H](O)C[C@@]21C (some centres not stated)
inactive: locus YAL013W, strain DEP1, active compounds read low 0.993 | locus YAL021C, strain ccr4, active compounds read low 0.982 | locus YAL026C, strain drs2, active compounds read low 0.959 | locus YAL030W, strain snc1, active compounds read low 0.995 | locus YBL061C, strain skt5, active compounds read low 1 | locus YBR009C, strain hhf1, active compounds read low 0.923 | locus YBR021W, strain FUR4, active compounds read low 0.986 | locus YBR023C, strain chs3, active compounds read low 0.981 | locus YBR171W, strain sec66, active compounds read low 0.985 | locus YBR229C, strain ROT2, active compounds read low 0.951 | locus YBR231C, strain swc5, active compounds read low 1.01 | locus YBR279W, strain paf1, active compounds read low 0.987 | locus YCL011C, strain gbp2, active compounds read low 0.947 | locus YCL016C, strain dcc1, active compounds read low 0.965 | locus YCL029C, strain bik1, active compounds read low 0.99 | locus YCL069W, strain vba3, active compounds read low 0.983 | locus YCR088W, strain abp1, active compounds read low 0.987 | locus YDL005C, strain med2, active compounds read low 0.993 | locus YDL035C, strain GPR1, active compounds read low 0.973 | locus YDL040C, strain nat1, active compounds read low 1 | locus YDL074C, strain BRE1, active compounds read low 0.947 | locus YDL101C, strain DUN1, active compounds read low 0.98 | locus YDL134C, strain PPH21, active compounds read low 0.994 | locus YDL185W, strain tfp1, active compounds read low 0.99 | locus YDL192W, strain arf1, active compounds read low 0.997 | locus YDR001C, strain nth1, active compounds read low 0.959 | locus YDR069C, strain doa4, active compounds read low 1.01 | locus YDR101C, strain arx1, active compounds read low 1.01 | locus YDR137W, strain rgp1, active compounds read low 0.98 | locus YDR159W, strain sac3, active compounds read low 0.923 | locus YDR162C, strain NBP2, active compounds read low 0.988 | locus YDR195W, strain ref2 1.03 | locus YDR297W, strain sur2, active compounds read low 0.987 | locus YDR318W, strain mcm21, active compounds read low 0.994 | locus YDR334W, strain swr1, active compounds read low 0.982 | locus YDR335W, strain msn5, active compounds read low 0.983 | locus YDR388W, active compounds read low 1 | locus YDR392W, strain spt3, active compounds read low 0.913 | locus YDR502C, strain sam2, active compounds read low 1 | locus YEL003W, strain gim4, active compounds read low 0.992 | locus YEL037C, strain rad23, active compounds read low 0.983 | locus YEL061C, strain CIN8 (second series), active compounds read low 0.973 | locus YEL061C, strain CIN8, active compounds read low 0.991 | locus YER015W, strain faa2, active compounds read low 1 | locus YER016W, strain bim1, active compounds read low 0.961 | locus YER110C, active compounds read low 0.974 | locus YER111C, strain swi4, active compounds read low 0.976 | locus YER155C, strain BEM2 (second series), active compounds read low 1.04 | locus YER155C, strain BEM2, active compounds read low 0.998 | locus YER167W, strain BCK2, active compounds read low 0.991 | locus YFR010W, strain ubp6, active compounds read low 0.983 | locus YGL078C, strain dbp3, active compounds read low 0.995 | locus YGL086W, strain mad1, active compounds read low 0.99 | locus YGL167C, strain pmr1, active compounds read low 0.998 | locus YGL173C, strain kem1, active compounds read low 1.01 | locus YGL227W, strain vid30, active compounds read low 0.979 | locus YGL240W, strain doc1, active compounds read low 1.02 | locus YGL248W, strain PDE1, active compounds read low 0.975 | locus YGL253W, strain hxk2, active compounds read low 0.964 | locus YGR135W, strain pre9, active compounds read low 0.997 | locus YGR252W, strain gcn5, active compounds read low 0.967 | locus YHR013C, strain ard1, active compounds read low 0.948 | locus YHR027C, strain rpn1, active compounds read low 0.966 | locus YHR030C, strain SLT2, active compounds read low 0.995 and 0.971 | locus YHR079C, strain IRE1 (second series), active compounds read low 1.01 | locus YHR079C, strain IRE1, active compounds read low 0.964 | locus YHR094C, strain hxt1, active compounds read low 1.01 | locus YHR129C, strain ARP1, active compounds read low 0.977 | locus YHR142W, strain chs7, active compounds read low 0.957 | locus YHR200W, strain rpn10, active compounds read low 0.997 | locus YIL066C, strain RNR3, active compounds read low 0.981 | locus YIL073C, strain SPO22, active compounds read low 1.02 | locus YIL125W, strain kgd1, active compounds read low 0.996 | locus YIR030C, strain dcg1, active compounds read low 0.989 | locus YJL092W, strain hpr5, active compounds read low 0.991 | locus YJL095W, strain BCK1 (second series), active compounds read low 0.986 | locus YJL095W, strain BCK1, active compounds read low 0.945 and 0.981 | locus YJL115W, strain asf1, active compounds read low 0.972 | locus YJL129C, strain trk1, active compounds read low 0.988 | locus YJL134W, strain LCB3, active compounds read low 0.993 | locus YJL154C, strain vps35, active compounds read low 0.986 | locus YJL164C, strain tpk1, active compounds read low 0.974 | locus YJL166W, strain qcr8, active compounds read low 1.04 | locus YJL168C, strain set2, active compounds read low 0.999 | locus YJL187C, strain SWE1 (second series), active compounds read low 0.975 | locus YJL187C, strain SWE1, active compounds read low 0.984 | locus YJR043C, strain POL32, active compounds read low 0.992
